From PubChem BioAssay
USP17 block: inhibitors of human USP17 deubiquitinase. A8MUK1. purified USP17, Ub-rhodamine cleavage fluorescence, 3 h. inhibition, % at 50 µM. hit rate 6.5% among 47,000. AID 1645855
Target sequence (A8MUK1 whole entry, looked up): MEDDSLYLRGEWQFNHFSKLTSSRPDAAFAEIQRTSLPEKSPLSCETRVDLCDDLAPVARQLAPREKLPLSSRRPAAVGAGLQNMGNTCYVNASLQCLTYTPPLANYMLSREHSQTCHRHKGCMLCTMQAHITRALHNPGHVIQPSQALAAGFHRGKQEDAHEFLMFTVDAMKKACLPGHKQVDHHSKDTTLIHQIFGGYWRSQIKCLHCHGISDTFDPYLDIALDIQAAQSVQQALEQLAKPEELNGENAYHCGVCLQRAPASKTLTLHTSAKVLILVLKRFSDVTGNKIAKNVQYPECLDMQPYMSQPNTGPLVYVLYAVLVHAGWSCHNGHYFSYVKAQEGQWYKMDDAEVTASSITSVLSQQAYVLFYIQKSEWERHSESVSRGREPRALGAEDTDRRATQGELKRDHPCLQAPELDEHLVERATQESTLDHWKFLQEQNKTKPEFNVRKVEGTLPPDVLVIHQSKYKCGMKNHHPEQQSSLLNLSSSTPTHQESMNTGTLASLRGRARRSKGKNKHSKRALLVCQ
USP30 inh: inhibitors of human USP30 deubiquitinase. Q70CQ3. purified USP30, Ub-rhodamine cleavage fluorescence. inhibition, % at 25 µM. hit rate 5.3% among 47,000
USP28 inh: human USP28 deubiquitinase inhibition | purified USP28, Ub-rhodamine cleavage fluorescence, 30 min | inhibition, % at 25 µM | hit rate 3% among 47,000 | AID 1645857
OTUD3 inh: blocks human OTUD3 ubiquitin-rhodamine cleavage; Q5T2D3; purified OTUD3, Ub-rhodamine fluorescence, 2 h; inhibition, % at 25 µM; hit rate 0.7% among 47,000; AID 1645858
A number is an active result; . = inactive; / = not tested or not shown. In the library only some 12% were active in any assay of this set; here they are far more common. Cut-off read from the data, not from the text of the source: active = inhibition above about 30%; inactive = the rest.

SMILES	USP17 block	USP30 inh	USP28 inh	OTUD3 inh
COc1ccc(OC)c(CNCCCN2CCOCC2)c1	.	.	.	.
CCOc1ccc(NC(=O)c2cc(-c3ccccc3)c(N3CCOCC3)s2)cc1	53	.	.	.
Cc1cccc(CNC(=O)C2CCCN(S(=O)(=O)Cc3ccccc3Cl)C2)c1 (centres undefined)	.	39	.	.
O=C(Nc1ccccc1C(=O)O)c1ccc(CSCc2ccccc2)cc1	39	.	31	.
c1ccc(-c2cc3c(NCc4ccccn4)ncnc3s2)cc1	35.1	.	.	.
CCN1CCN(c2cc(C)c3cc(NC(=O)C4CC4)ccc3n2)CC1	.	.	.	.
Cc1nc2cc(-c3nccn3C)nn2c(N2CCC(O)(c3ccccc3F)CC2)c1C	34	.	.	.
C=CCNc1ncnc2c1sc1nc(N3CCOCC3)c3c(c12)CC(C)(C)OC3	.	.	.	.
CCc1ccc(NC(=O)CN2CCN(c3nc4ccccc4s3)CC2)cc1	.	.	.	.
CCCS(=O)(=O)N1CCc2c(c(-c3nnc(SCC)n3CC)nn2C)C1	.	.	.	.
COc1ccc(OC)c(C(C(=O)NC2CCCCC2)N(C(=O)c2ccc3c(c2)OCCO3)c2ccc(C)cc2)c1 (centres undefined)	.	41	.	.
CCOC(=O)c1sc2nc(C)nc(NCc3ccccn3)c2c1C	.	30.5	.	.
c1ccc2c(c1)CCN(c1ncnc3c1[nH]c1ccccc13)C2	.	.	.	.
Cc1cccc(NC(=O)Cn2c(-n3nc(C)cc3C)nc3c(c2=O)CCC3)c1	37.3	.	.	.
CCn1cc(-c2cc(C(=O)Nc3cnn(Cc4cccc(F)c4)c3)c3ccccc3n2)cn1	63	.	.	.
CC(=O)N1CCOc2cc(S(=O)(=O)N3CCCC3c3cc(C)no3)ccc21 (centres undefined)	.	.	52	.
COc1ccc(CCNC(=O)c2cc(C3CC3)nc3c2cnn3C(C)C)cc1	.	.	68	.
COc1ccc(-c2[nH]c3ncccc3c2CN(C)Cc2ccccc2)cc1	.	.	.	.
O=C(NCc1ccc(F)cc1F)c1c(O)c2cnn(-c3ccc(F)cc3)c2[nH]c1=O	.	.	.	.
O=C(COc1ccccn1)N(Cc1ccccc1)C1CCS(=O)(=O)C1 (centres undefined)	.	.	.	.
CC(C)c1ccc(NC(=O)c2ccc(C3Nc4ccccc4S(=O)(=O)N3)cc2)cc1 (centres undefined)	65	51	.	.
Cc1ccc(C(=O)N2CCC(n3cnnc3-c3ccccc3)CC2)cc1	.	.	.	.
O=C(Nc1ccc(Cl)cn1)c1nn(C2CCS(=O)(=O)C2)c2c1CCCC2 (centres undefined)	38.2	.	.	.
COc1ccccc1NC(=O)CCc1nc(CSc2nc3ccccc3o2)no1	.	.	33	.
CCc1ccccc1NS(=O)(=O)c1ccc2c(c1)OCC(=O)N2	.	.	.	.
SMILES	USP17 block	USP30 inh	USP28 inh	OTUD3 inh
COc1cc(S(=O)(=O)N2CCC(c3nc4c(nnn4Cc4cccc(F)c4)c(=O)[nH]3)CC2)ccc1-n1cnnn1	.	.	.	.
O=C(c1cc(C2CC2)nn1-c1ccccc1)N1CCN(Cc2ccncc2)CC1	.	.	.	.
O=C(Nc1ccc2c(c1)OCO2)c1cccc(S(=O)(=O)N2CCCCCC2)c1	.	.	.	.
COc1ccc(OC)c(CC2(NC(=O)c3ccccc3)N=C3C=CC=CN3C2=O)c1 (centres undefined)	.	30	.	.
C=C1CCC[C@]2(C)C[C@H]3OC(=O)C(CN(Cc4ccc(OC)c(OC)c4)Cc4ccco4)[C@H]3CC12 (some centres undefined)	.	.	.	.
CC(C)c1nc2sc3c(NCCCN4CCOCC4)ncnc3c2c2c1CCC2	.	.	47.9	.
Cc1ccc(-n2c(Cc3cccc4ccccc34)nnc2SCC(=O)NC2CCS(=O)(=O)C2)c(C)c1 (centres undefined)	42.3	.	.	.
CNC(=O)[C@H]1C[C@@H]2CN(C(=O)NCc3cn(C)cn3)C(C)[C@H]1N2Cc1ccccc1 (some centres undefined)	.	.	.	.
COc1ccc(NC(=O)CCNS(=O)(=O)c2ccc3c(c2)CCC(=O)N3)cc1OC	.	.	.	.
Cc1ccc(Cl)cc1NC(=O)c1cccc(-n2cnnn2)c1	.	.	.	.
O=C(Nc1cc(Cl)cc(Cl)c1)c1csnn1	58	.	.	.
Cc1scc2nc(C(=O)NCCc3ccncc3)nc(N3CCCC3)c12	.	.	.	.
C[C@]12C(=O)N(c3ccccc3C(=O)NCCc3ccccc3)C(=O)N1CCc1c2[nH]c2ccccc12	41.2	.	.	.
O=C(COc1ccc(F)cc1)Nc1cnc(-c2cccc(Cl)c2)nc1	.	.	.	.
COc1ccc2c(c1)[nH]c1c(N3CCSCC3)ncnc12	.	.	.	.
CC(C)CCN1Cc2c(C(=O)NCc3ccccc3)ncn2-c2ccccc2S1(=O)=O	.	42	.	.
Cc1ccc2c(CN3CCN(Cc4ccc5c(c4)OCO5)CC3)cc(=O)oc2c1	.	.	.	.
Cc1c(S(=O)(=O)NC2CCCCNC2=O)sc2ccc(Cl)cc12 (centres undefined)	50.6	.	.	.
Cc1nc(N2CCCC2)ncc1C(=O)Nc1ccc(F)c(F)c1	.	53.1	.	.
COc1ccccc1CNC(=O)c1oc(=O)c2ccccc2c1-c1ccc(C)cc1	.	39.8	.	.
CNC(=O)NC(=O)C(Sc1nnnn1C1CC1)c1ccccc1 (centres undefined)	.	.	.	.
Cc1ccc([N+](=O)[O-])cc1S(=O)(=O)Nc1cc2sc(=O)oc2c2ccccc12	66.7	.	61.5	32.5
c1ccc(-c2nnc3n2-c2ccccc2SC3)cc1	.	31	.	.
CN(C)c1ccc(NC(=O)CSc2nnc(-c3ccc(S(=O)(=O)N4CCOCC4)cc3)n2C)cc1	.	44.7	.	.
CC1Cc2cc(S(=O)(=O)N3CCCCCC3)ccc2N1C(=O)C1CC1 (centres undefined)	.	.	.	.
SMILES	USP17 block	USP30 inh	USP28 inh	OTUD3 inh
CC(=O)N[C@@]12CN(C)CC[C@@H]1CN(C(=O)C1(c3cc(C)cc(C)c3)CCCC1)C2	.	.	.	.
COc1ccc(CC(=O)Nc2ccc3c(c2)CCC(=O)N3C)c(Cl)c1	.	.	.	.
CC(OC(=O)c1cccc(N(C)C)c1)C(=O)Nc1ncc(Cl)cc1Cl (centres undefined)	.	.	.	.
COc1ccc(CCC(=O)Nc2ccc3c(c2)Sc2ccccc2C(=O)N3C)cc1	/	39	32	.
COc1cc(NC(=O)Cn2c(=O)[nH]c3ccccc3c2=O)cc(OC)c1	53	73	.	.
Cc1ccc(CC2CCCN(C(=O)CN3C(=O)NC(C)(C)C3=O)C2)cn1 (centres undefined)	.	.	.	.
O=c1c2cnc(N3CCN(c4ccccc4)CC3)nc2ccn1Cc1ccc2c(c1)OCO2	.	.	.	.
CCOC(=O)c1ccccc1NC(=O)Cc1c(C)n(C(=O)c2ccc(Cl)cc2)c2ccc(OC)cc12	.	.	.	.
CCN1Cc2c(C(=O)Nc3ccccc3C)ncn2-c2ccccc2S1(=O)=O	.	.	.	.
CCOC(=O)C(C)Sc1nc(=O)n2cccc(C)c2n1 (centres undefined)	.	30	.	.
